Screening results: PubChem, National Center for Advancing Translational Sciences (NCATS)
The list is not random: actives were taken first. Their share in the collection is about 10%.
CtBP-E1A inh: blocks the CtBP interaction with E1A; AID 651724; hit rate 0.49% among 340,000; activity change, % (test concentration not listed); AlphaScreen GST-E1A/His-CtBP binding, 1536-well; active compounds read low; in the data active = activity change below about -65%; inconclusive = mostly about -30% to -63%; note: % is set by controls: 0 for no effect and ±100 for the full control effect
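GST-E1A and His-tagged CtBP (125 nM each as 5X stock) were preincubated with pin-transferred compound for 2 h at 37 °C in the dark, then glutathione donor and nickel acceptor beads were added for 1 h before AlphaScreen reading.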
JMJD2A Tudor inh: inhibitors of human JMJD2A Tudor domain; O75164; Potency, µM (doses to about 114 µM), inactives show at the top dose activity change, negative = inhibition, actives largely listed as inhibitors; AID 504339; hit rate 4.4% among 390,000; AlphaScreen JMJD2A-Tudor / H3K4me3 peptide binding; note: potency is the fitted concentration of half-maximal effect; % is set by controls: 0 for no effect and ±100 for the full control effect; nearly all actives have a fitted effect of over 50% in size
Six1-Eya2 blk: Six1/Eya2 interaction inhibition; Q15475+O00167; AlphaScreen GST-Six1/His-Eya2 binding, biochemical; active compounds read low; activity change, % (no concentration beside the values); hit rate 0.56% among 360,000; AID 651725; in the data active = activity change below about -65%; inconclusive = mostly about -30% to -63%; note: % is set by controls: 0 for no effect and ±100 for the full control effect
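Compounds are tested against tagged Six1 and Eya2 proteins bridged by glutathione donor and nickel acceptor beads; after a one-hour incubation at 37 °C without light, AlphaScreen emission is recorded.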
G9a block: inhibitors of human histone lysine methyltransferase G9a; hit rate 8.8% among 350,000; G9a H3K9 monomethylation, AlphaScreen, 2 h; Q96KQ7; Potency, µM (doses to about 102 µM), inactives show at the top dose activity, negative = inhibition, actives largely listed as inhibitors; AID 504332; note: potency is the fitted concentration of half-maximal effect; % is set by controls: 0 for no effect and ±100 for the full control effect; nearly all actives have a fitted effect of over 75% in size
Target sequence (Q96KQ7 913-1193 limits assumed): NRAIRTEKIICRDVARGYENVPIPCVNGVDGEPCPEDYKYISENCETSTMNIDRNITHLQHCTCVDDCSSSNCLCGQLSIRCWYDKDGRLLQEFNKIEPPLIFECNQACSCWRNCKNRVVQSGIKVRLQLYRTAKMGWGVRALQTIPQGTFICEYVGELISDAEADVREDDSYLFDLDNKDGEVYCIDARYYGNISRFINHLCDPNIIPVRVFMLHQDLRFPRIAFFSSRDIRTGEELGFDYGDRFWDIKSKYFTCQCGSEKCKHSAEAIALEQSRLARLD
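Chemiluminescent proximity detection of H3K9 monomethylation, read after 10 min bead incubation in the dark. Reaction: 20 nM G9a, 500 nM biotin-H3K9 peptide, 20 uM SAM cofactor, 2 h, room temperature, following 15 min enzyme-compound preincubation.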
BAZ2B block: blocks human BAZ2B; Potency, µM (top dose mostly 114 µM), for the others: at the highest dose activity change, negative = inhibition, hits mostly inhibitors; hit rate 4.4% among 360,000; AlphaScreen BAZ2B-H3K14Ac peptide displacement; Q9UIF8; note: potency is the fitted concentration of half-maximal effect; % is set by controls: 0 for no effect and ±100 for the full control effect; nearly all actives have a fitted effect of over 60% in size
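BAZ2B 50 nM plus b-H3(5-23)K14Ac 50 nM, PBS pH 7.4/0.01% Tween-20, 30 min RT; compound added (max 110 uM), 30 min RT; streptavidin donor/Ni-chelate acceptor beads 10 ug/mL final, 20 min dark; AlphaScreen read.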
HP1b binding inh: blocks HP1-beta chromodomain binding to methylated histone tails; AlphaScreen HP1-beta / biotin-H3K9me3 peptide binding; Potency, µM (doses to about 114 µM), for the others: at the top dose activity change, negative = inhibition, most hits filed as inhibitors; hit rate 0.56% among 390,000; AID 540317; note: potency is the fitted concentration of half-maximal effect; nearly all actives have a fitted effect of over 70% in size
Target sequence (P83916 whole entry, looked up): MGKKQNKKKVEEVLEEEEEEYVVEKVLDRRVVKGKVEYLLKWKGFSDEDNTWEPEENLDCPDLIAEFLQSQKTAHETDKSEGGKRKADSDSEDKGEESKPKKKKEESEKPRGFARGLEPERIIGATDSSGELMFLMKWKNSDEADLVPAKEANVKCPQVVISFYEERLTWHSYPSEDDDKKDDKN
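Compound inhibition of the preformed complex between 50 nM HP1-beta and 50 nM biotinylated H3K9me3 peptide was read by AlphaScreen. Buffer was PBS pH 7.4 with 0.01% Tween-20. Incubations ran 30 min at room temperature, with 10 ug/mL donor/acceptor beads.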
* marks the source's active call; other numbers are inactive results; ? = inconclusive; nt = no result given; [ ] = remark or other dose. Unless noted, calls come from the whole dose curve; as a rule, active = well fitted inhibition curve with a large enough effect; inconclusive = small, poorly fitted or top-dose-only effect; inactive = no such curve, though single readings can be large or run the other way.

SMILES	CtBP-E1A inh	JMJD2A Tudor inh	Six1-Eya2 blk	G9a block	BAZ2B block	HP1b binding inh
COc1ccc(CCn2c3c(c(=O)[nH]c2=S)CN(Cc2ccccc2)CN3)cc1OC	nt	-22%	nt	nt	nt	6%
O=C1CCSc2ccc(S(=O)(=O)Nc3ccc(Cl)c(C(F)(F)F)c3)cc2N1	nt	-2%	nt	-7%[59 µM]	7%[57.1 µM]	29%
Cc1cccc(NCC(=O)NNC(=S)Nc2ccccc2)c1	-17	?	-1	32µM*	-3%	-15%
CCOC(=O)c1sc(C)nc1C1CCN(C(=O)OCC)CC1	1	2%	7	45µM*	-6%	-8%
COc1cc2c(cc1OC)C1=C(C#N)CN(CC(=O)O)CN1CC2	5	22µM*	-8	35µM*	79µM*	-24%
CCOC(=O)/C(=C\c1cccnc1)C(=O)c1cc(C(C)=O)c(Nc2ccccc2)s1	-1	?	-9	10µM*	56µM*	-11%
COc1ccc(CC(=O)OCC(=O)Nc2ccc(N3CCOCC3)cc2)cc1	nt	-16%	-7	50µM*	6%	16%
O=Cc1ccc(OC(=O)c2cccnc2)cc1	-10	-7%	-65*	17%[59 µM]	-4%	45%
O=C(NCc1ccc(Cl)cc1)C(=O)Nc1cccc(Br)c1	nt	-8%	nt	38%[59 µM]	9%	32%
COc1ccc(OC)c(S(=O)(=O)Nc2cc3c(cc2C)n(C)c(=O)c(=O)n3C)c1	nt	-3%	nt	-5%[59 µM]	-4%	19%
O=C1/C(=C/c2ccc(O)cc2)SC(=S)N1CC1CCCO1 (stereo not drawn)	-10	?	-14	?	?	-22%
CN=C(c1ccc(C)cc1)n1c(=S)nc(-c2ccc(C)cc2)n(C)c1=S	nt	7%[11.4 µM]	9	40µM*	-22%	?
COc1cccc(C(=O)Nc2ccccc2)c1	6	1%[57.1 µM]	4	0%[2.33 µM]	12%	53%
CCN1CCC(N(Cc2cccc(OC)c2)C(=O)Nc2cccc(C)c2C)CC1	nt	-13%	nt	-31%[59 µM]	-2%	20%
CN1CCN(CCCCOc2ccc(Br)cc2)CC1	nt	20µM*	-7	4.5µM*	56µM*	?
Cc1ccc(NC(=O)Cn2cc(C(F)(F)F)cc(Cl)c2=O)cc1S(=O)(=O)N1CCCCC1	-1	-24%	-11	50µM*	4%	7%
Cc1onc(-c2c(Cl)cccc2Cl)c1C(=O)N1CCOCC1	-2	-8%	6	-1%	79µM*	21%
COc1cc(-c2csc(NC3CCCCC3)n2)cc(OC)c1OC	-19	?	5	25µM*	?	-14%
CC1=N/C(=C/c2cc(Br)cc(Br)c2O)C(=O)O1	nt	-21%	5	?	9%	25%
CCCCCC/C=C\CCCCCCCc1cccc(O)c1C(=O)O	nt	nt	nt	3%[2.33 µM]	nt	nt
Cc1cccc(OCC(=O)Nc2ccccc2C(=O)OCc2cc(=O)n3nc(C)sc3n2)c1	nt	-18%	nt	-3%[59 µM]	-3%	0%
Cc1oc2ncn(C)c(=O)c2c1C(=O)NCCCN(Cc1ccccc1)C(C)C	nt	0%	nt	-2%[59 µM]	10%[57.1 µM]	32%
O=C(/C=C/c1cc(Br)ccc1F)OCC(=O)N1CCOCC1	-81*	-8%	-24	nt	nt	10%
CCOC(=O)c1c(CN2CCN(C)CC2)oc2ccc(OC)cc12	-8	?	0	?	79µM*	19%
COc1cccc(C(=O)/C(C#N)=N/Nc2cccc(-c3ccnc(C)n3)c2)c1	nt	?	3	50µM*	?	-1%
SMILES	CtBP-E1A inh	JMJD2A Tudor inh	Six1-Eya2 blk	G9a block	BAZ2B block	HP1b binding inh
CCOC(=O)Sc1nc2ncncc2[nH]1	?	3.5µM*	-15	nt	nt	?
O=C(NN1C(=O)/C(=C/c2cc([N+](=O)[O-])ccc2O)SC1=S)c1ccccc1O	nt	nt	nt	-18%[2.33 µM]	5.6µM*	nt
CN1CCN(C(=S)C(=O)NCc2ccccc2)CC1	5	-21%	7	6%	-9%	18%
COc1ccc(NC(=O)O/N=C2/CCCc3ccc(OC)cc32)cc1	-8	14µM*	-5	18%	-1%	-13%
NC1=NN=C(N2N=C(c3ccccc3)CC2(O)C(F)(F)F)n2ncnc2C1 (stereo not drawn)	-70*	-13%	?	4%	13%	29%
CCSc1nc2c([nH]c3ccccc32)c(=O)n1-c1ccc(F)cc1	nt	-14%	nt	8%[59 µM]	0%	20%[57 µM]
Cn1c(=O)c2c(nc(CN3CCN(C(=O)c4ccco4)CC3)n2Cc2cccc(Cl)c2)n(C)c1=O	?	-9%	?	?	nt	35%
CC(=O)c1cc(NC(=O)c2ccc(C)cc2)c(=O)oc1C	0	20µM*	-8	18µM*	-19%	-23%
Cc1cc(Cl)ccc1NC(=O)CN1C(=O)NC2(CCCC2)C1=O	-1	-6%	44	15%	-17%	-9%
Cc1nccn1CCCNC(=O)CC1C(=O)NCCN1Cc1ccccc1C(F)(F)F (stereo not drawn)	0	-20%	7	?	-8%	47%
O=C(Cc1ccc(Cl)cc1)NN1C(=O)c2ccccc2C1=O	2	-15%	-1	8%[59 µM]	5%	3%
COc1ccccc1N1CCN(C(=O)c2cc(-c3ccco3)on2)CC1	4	?	-3	45µM*	-8%	3%
Cc1ccc(C)c(CN2C(=O)CSc3ccc(C(=O)NCc4ccc(F)cc4)cc32)c1	nt	4%	nt	9%[59 µM]	1%	25%
O=C(NCc1ccccc1Cl)c1ccc(Cn2c(=O)c3cccn3c3cccnc32)cc1	nt	-15%	nt	-27%[59 µM]	-30%	34%
Nc1ccc(N=Nc2ccccc2)c2cccnc12	-73*	32µM*	-65*	13µM*	7.9µM*	16µM*
COc1cccc(NC(=O)C(Cc2ccccc2)N2Cc3ccccc3C2=O)c1 (stereo not drawn)	nt	-12%	nt	-1%[59 µM]	2%	-1%
